Source: the supplement of paper PMC6555819

How the values were obtained:
Assay in all cases: PBM binding z-score (relative to random genomic background probes); higher = stronger binding; sequences stand for … in GC…GCGATTGACAGCGTAGAATGAAGG
[1] = system: FXR:RXRa (NR concentration 270 nM, RXRa partner concentration 90 nM)
Method in brief: (§1)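 Binding z-scores were set against random background probes. The data came from custom Agilent 4×180K protein-binding microarrays carrying double-stranded probes with 34-nt variable regions, incubated 1 h with ligand-free nuclear receptor dimers. Partner-specific antibodies detected binding, and scanned fluorescence was regression-normalized.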

[2] = system: LXRa:RXRa (NR concentration 270 nM, RXRa partner concentration 90 nM)
Method in brief: as §1

[3] = system: LXRa homodimer (NR concentration 270 nM)
Method in brief: as §1

[4] = system: LXRb:RXRa (NR concentration 270 nM, RXRa partner concentration 90 nM)
Method in brief: as §1

[5] = system: LXRb homodimer (NR concentration 270 nM)
Method in brief: as §1

[6] = system: PPARa:RXRa (NR concentration 270 nM, RXRa partner concentration 90 nM)
Method in brief: as §1

[7] = system: PPARg:RXRa (NR concentration 180 nM, RXRa partner concentration 90 nM)
Method in brief: as §1

[8] = system: PPARg:RXRa 270nM:90nM, anti-RXR (NR concentration 270 nM, RXRa partner concentration 90 nM)
Method in brief: as §1

[9] = system: PPARg:RXRa 30nM:10nM, anti-RXR (NR concentration 30 nM, RXRa partner concentration 10 nM)
Method in brief: as §1

[10] = system: PPARg:RXRa 90nM:30nM, anti-RXR (NR concentration 90 nM, RXRa partner concentration 30 nM)
Method in brief: as §1

[11] = system: PPARg:RXRa DBDmut IVT, anti-RXR (DBD mutation: RXRa K156A/R161A, NR concentration 270 nM, RXRa partner concentration 90 nM)
Method in brief: as §1

[12] = system: PPARg:RXRa IVT, anti-PPARg (NR concentration 270 nM, RXRa partner concentration 90 nM)
Method in brief: as §1

[13] = system: PPARg DBDmut:RXRa IVT, anti-PPARg (DBD mutation: PPARg1 K132A/R137A, NR concentration 270 nM, RXRa partner concentration 90 nM)
Method in brief: as §1

[14] = system: PPARg DBDmut IVT, anti-PPARg (DBD mutation: PPARg1 K132A/R137A, NR concentration 270 nM)
Method in brief: as §1

[15] = system: PPARg homodimer (NR concentration 180 nM)
Method in brief: as §1

[16] = system: PXR:RXRa (NR concentration 270 nM, RXRa partner concentration 90 nM)
Method in brief: as §1

[17] = system: PXR homodimer (NR concentration 270 nM)
Method in brief: as §1

[18] = system: RARa:RXR (NR concentration 270 nM, RXRa partner concentration 90 nM)
Method in brief: as §1

[19] = system: RARa homodimer (NR concentration 270 nM)
Method in brief: as §1

[20] = system: RARb:RXRa (NR concentration 270 nM, RXRa partner concentration 90 nM)
Method in brief: as §1

Sequence	PBM binding z-score [1]	PBM binding z-score [2]	PBM binding z-score [3]	PBM binding z-score [4]	PBM binding z-score [5]	PBM binding z-score [6]	PBM binding z-score [7]	PBM binding z-score [8]	PBM binding z-score [9]	PBM binding z-score [10]	PBM binding z-score [11]	PBM binding z-score [12]	PBM binding z-score [13]	PBM binding z-score [14]	PBM binding z-score [15]	PBM binding z-score [16]	PBM binding z-score [17]	PBM binding z-score [18]	PBM binding z-score [19]	PBM binding z-score [20]
ATCTCTACGTAACCAAGTTCAGTGAATGCCGAAC	0.0268	0.0264	0.728	0.389	1.1	0.166	0.223	0.137	0.163	0.36	-0.22	0.0113	0.854	0.806	0.739	1.29	1.4	0.427	0.401	0.836
TAGCCGAGGTCATGGGCCAGTATACCACGCGAAC	7.63	5.96	0.925	4.99	0.79	6.28	7.45	7.21	3.43	5.67	1.94	4.59	1.31	0.953	2.7	5.24	0.728	5.62	0.741	5.01
CCTAGCAGGCCCATCTGGGTCACTCAAGGCTTGA	0.338	0.486	-0.426	0.484	-1.16	1.7	0.158	0.743	-0.909	-0.217	0.547	2.42	-1.01	-1.83	0.0647	0.362	-0.496	1.21	-0.257	0.978
CCGAGTAGGTTATGGGGCATTCATGCAACGGTGA	0.225	0.548	-0.0106	0.797	-0.214	2.26	3.65	4.6	3.02	4.44	3.37	3.49	-0.836	0.00847	0.908	0.114	-0.204	0.175	0.24	0.981
CGTCAAAGTTCAACTAAGATAACGTAAAGCACGC	6.92	6.3	4.03	4.14	2.68	5	4.94	5.19	2.56	4.27	0.308	2.03	1.72	2.53	4.35	4.78	3.71	4.27	2.93	5.08
TCTAGCAGTCCAGAGGGTCACTCAAGAGGTACGG	0.754	0.962	-0.326	1.19	-1.12	2.06	0.609	1.52	2.05	1.63	0.669	0.15	-0.632	-0.476	0.412	1.67	-0.406	2.48	0.0783	2.07
CCAGACAGGGGAAAGGTAACTCAGTCTGGTACGC	-0.0858	-0.233	-0.21	0.0681	-0.648	1.46	2.34	3.79	1.37	3.25	-0.0945	0.279	-0.482	-1.01	0.356	0.0184	-0.106	0.15	-0.374	0.202
CGTCAAAGTGCAACTAAGGTAACGTAAAGCACGC	0.888	0.803	-0.122	0.5	-0.623	1.29	0.842	0.685	0.0299	0.977	0.000169	0.492	-0.123	-0.228	0.0705	1.55	0.00934	2.04	-0.027	2.07
CGTCCAAGGTCAGAGAAGTCAGTGAATGCCGAGT	4.48	2.9	0.222	2.17	-0.0616	3.73	1.89	2.54	0.704	1.5	2.46	2.18	-0.292	-0.903	1.38	2.55	0.728	2.86	0.262	4.68
CGTCCAAGGTCATAGGAGGTCAGTAAAGACAGAT	7.75	7.7	5.05	6.36	1.18	5.96	5.82	6.05	2.41	4.8	3.22	4.57	1	1.13	5.13	6.88	4.18	6.22	2.02	5.38
TAGCCTAGGTGATGGGCCAGTATACCACGCGAAC	-0.85	-0.73	-0.59	-0.909	-0.955	-0.386	0.501	0.427	-0.547	-0.0568	-0.692	0.25	-0.775	-0.847	-0.49	-0.714	-0.807	-0.895	-1.38	-0.281
CAAACTAGGTCCCCGGAAGGTCAAAGTCCGCATG	2.38	3.13	2.88	2.9	0.475	3.7	2.01	2.86	0.494	1.63	4	4.13	0.31	0.647	3.1	3.72	1.36	3.99	0.686	3.24
ATCTCTAGGTAAAGCTAGTTCAGTGAATGCAAAT	0.153	1.45	-0.0105	0.175	0.196	0.456	-0.125	0.354	0.0636	0.224	2.03	1.83	0.606	0.732	0.371	1.07	0.241	0.383	0.278	0.0194
GATACAGGGTCAGCTAGAGGCCAGAGAATGGAAA	4.74	2.83	-0.346	2.73	-0.535	4.65	3.8	3.53	1.08	2.59	1.5	2.31	0.246	-1.1	2.84	3.34	0.000802	4.73	0.734	4.34
CCAGAGAGGTGAGAAGGTAACTCAGCCTCGATTA	0.595	0.597	-0.207	1.02	-0.739	2.17	0.83	1.36	0.216	0.457	2.21	1.69	-0.147	-0.518	0.918	0.339	0.0728	1.04	-0.0942	1.57
